Screening results deposited in PubChem by National Center for Advancing Translational Sciences (NCATS).
Compounds with a hit are over-represented: about 13% of the library has one in this group of screens.
Cycloheximide cs: counter-screen hit for Shiga toxin inhibitors, cycloheximide; cell reporter, cycloheximide protein synthesis inhibition counterscreen; max response, %; hit rate 12% among 300,000; in the data active means max response mostly above about 13%, no sharp cut-off; inactive means mostly below about 14%; further: read at 38.3 µM for the half of the compounds with a filed dose; 0% is about no effect
LASV entry inh: inhibitors of Lassa virus binding or cell entry. hit rate 1.2% among 300,000. AID 540256. Lassa virus pseudotype entry inhibition, cell reporter. Potency, µM (doses to about 37.9 µM), for inactives: top-dose activity change, negative = inhibition, actives largely listed as inhibitors; calls by dose curve; tested in HEK293 cells; further: potency means the concentration at half of the fitted maximal effect; on the % scale 0 is the no-effect control and ±100 the full control effect; nearly all actives have a fitted effect of over 50% in size
HCV inh: inhibitors of hepatitis C virus infection; hit rate 3.4% among 340,000; Huh7.5.1 HCVcc-Cre infection, luciferase reporter, 44 h; Potency, µM (top dose mostly 41.8 µM), inactives show top-dose activity change, negative = inhibition, hits mostly inhibitors; AID 651820; active means well fitted inhibition curve with a large enough effect; inconclusive means small, poorly fitted or top-dose-only effect, or another doubt; inactive means no such curve, though single readings can be large or run the other way; further: potency means the concentration at half of the fitted maximal effect; on the % scale 0 is the no-effect control and ±100 the full control effect
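Antiviral activity was scored by luciferase reporter output from cells infected with HCVcc-Cre (~0.5 moi) in presence of compound, 44 h infection period, cells seeded 1,000/well 4 h prior.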
Shiga inhibitor: blocks Shiga toxin action in Vero cells. Vero cells, Shiga toxin protein synthesis inhibition reporter. inhibition, % at 38.7 µM. hit rate 9.2% among 290,000. AID 2315; in the data active means inhibition mostly above about 28%, no sharp cut-off; inactive means mostly below about 43%; further: 0% is about no effect
Marburg entry inh: Marburg virus entry inhibition | Potency, µM (doses to about 37.8 µM), for inactives: at the highest dose activity change, negative = inhibition, most hits filed as inhibitors | hit rate 1.8% among 300,000 | Marburg virus pseudotyped entry inhibition, cell reporter; calls by dose curve; tested in HEK293 cells; further: potency means the concentration at half of the fitted maximal effect; on the % scale 0 is the no-effect control and ±100 the full control effect
FMDV inh: antivirals against foot and mouth disease virus; FMDV antiviral cell-based qHTS; hit rate 1.2% among 410,000; Potency, µM (doses to about 57.9 µM), for inactives: at the highest dose activity change, negative = inhibition, most hits filed as inhibitors; AID 1159524; calls by dose curve; tested in HEK293T cells; further: read-out not given here; potency means the concentration at half of the fitted maximal effect; on the % scale 0 is the no-effect control and ±100 the full control effect; nearly all actives have a fitted effect of over 45% in size
Starred values were filed as active, the others as inactive; ? = inconclusive; · = not tested or not shown; [ ] = another dose, or the depositor's remark.

SMILES	Cycloheximide cs	LASV entry inh	HCV inh	Shiga inhibitor	Marburg entry inh	FMDV inh
CCNS(=O)(=O)c1ccc(NC(=O)Nc2ccc3c(c2)OCO3)cc1	30*	·	-16%	66	·	7%
C=CCNC(=O)c1ccc2c3n(nc2c1)-c1ccccc1CO3	27*	·	?	46*	·	-18%
Cc1ccc(/C=N/NC(=O)c2cc(-c3ccc(C)o3)[nH]n2)cc1	-5	?	?	-1	?	-7%
O=S(=O)(c1cccc(-n2cnnn2)c1)N1CCOCC1	-1	6%	23%	-19	-11%	·
Cc1cc2nc(C3CCN(Cc4nnnn4Cc4cccs4)CC3)[nH]c2cc1C	4	?	11µM*	21	?	-4%
CCOc1ccc(Br)cc1S(=O)(=O)Nc1ccc(NC(=O)c2ccccc2F)cc1	-1	-18%	?	-1	?	21%
Cc1sc(N2C(=O)C3C(C2=O)[C@H]2C=C[C@@H]3C2)c(C#N)c1C (some centres undefined)	-1	·	15%	44	·	-10%
COc1cc(/C=C(\C#N)c2nc3ccc(C)cc3[nH]2)c([N+](=O)[O-])cc1OC	-1	?	?	8	?	-22%
Cc1ccc(Cl)cc1N1CCN(C(=O)c2cccn2-c2nnc(N3CCCCC3)s2)CC1	·	?	·	·	·	-18%
COc1ccccc1CNC(=O)CSc1ccc(-c2cccs2)nn1	1	·	24%	23	-31%[46.1 µM]	-17%
Cc1ccccc1OCc1nc(-c2cccnc2)no1	-5	12%[46.1 µM]	-8%	-2	6%[46.1 µM]	7%
O=C(CN1CCN(C(C(=O)Nc2cc(C(F)(F)F)ccc2Cl)c2ccccc2)CC1)NC1CC1 (centres undefined)	·	·	?	·	·	40µM*
N#Cc1c(N2CCSCC2)nsc1-c1ccccc1Cl	29*	?	12%	43	-28%[46.1 µM]	4%
CN1C(=O)C(=Cc2c(OCc3cnc(Cl)s3)ccc3ccccc23)C(=O)N(C)C1=O	53*	·	?	83*	·	22%
COc1ccccc1CNC(=O)CSc1nc2nc(C)c(Cc3ccccc3C)c(C)n2n1	·	?	·	·	19%[46.1 µM]	-28%
Nc1ccc(C(=O)OCc2nc3c(ccc4ccccc43)[nH]2)cc1	25*	8.9µM*	?	80*	?	9%
O=C(NCCCN1CCOCC1)c1cc(-c2ccc(O)cc2)on1	2	·	29%	19	·	12%
Cc1ccc(-n2ncc3c2CCCC3NC(=O)CCn2ccnc2C)cc1C (centres undefined)	·	-15%	?	·	?	-12%
COc1ccccc1-c1ccc2c(c1)C(C)(Cc1cccc(F)c1)C(=O)N2 (centres undefined)	·	·	·	·	·	-27%
CC(=O)c1ccc(-c2nc3c4ccccc4ccn3c2C(C)=O)o1	16	1.3µM*	-5%	-36	1µM*	7%
CC(NCC1COc2ccccc2O1)C(=O)NCc1ccccc1 (centres undefined)	-2	10%	16%	-2	3%[46.1 µM]	1%
Cc1ccc(CNC(=O)NC2CCCCC2)cc1	16*	-24%	11%	55*	17%	65%
O=C(NC1CCCCC1)c1cc(Cl)ccc1[N+](=O)[O-]	-3	?	-4%	-9	1%	8%
COc1ccc(-c2nc3ccccc3o2)cc1NC(=O)c1ccc(Br)o1	7	12%	2%	19	-1%	-11%
COCCn1cnc2c(c1=O)c1nc3ccccc3nc1n2/N=C/c1cccc(OC)c1	4	?	4%	30	?	28µM*
SMILES	Cycloheximide cs	LASV entry inh	HCV inh	Shiga inhibitor	Marburg entry inh	FMDV inh
CCC(=NCc1ccco1)c1c(O)n(-c2ccc(Cl)cc2)c(=O)[nH]c1=O	1	?	25%	-3	?	-25%
Cc1[nH]nc(SCC(=O)N2CCC(C)CC2)c1[N+](=O)[O-]	17*	12%	13%	18	-2%[46.1 µM]	63%
Cc1ccc(NC(=S)NCCc2ccc(F)cc2)c(C)c1	16	13%	2%	-1	?	12%
CCOc1ccc(NC(=O)c2ccc(S(=O)(=O)N3CCOCC3)cc2)cc1	1	-14%[46.1 µM]	-1%	2	11%[46.1 µM]	-6%
O=C(Nc1cccc(NC(=O)c2cc([N+](=O)[O-])ccc2Cl)n1)c1cc([N+](=O)[O-])ccc1Cl	·	·	1.1µM*	·	·	13µM*
O=c1cc(-c2ccco2)nc(-c2cccs2)o1	-4	-5%	2%	-16	-6%	-18%
O=C(Nc1ccc2nsnc2c1)c1cccs1	30*	-1%	-16%	20	?	30%
Cc1ccc(C)c(OCC(=O)Nc2ccc3c(c2)OCO3)c1	48*	17%	?	42*	?	1%
O=C(CNc1ccccc1Cl)c1ccc(Br)cc1	2	?	?	·	?	28%
O=C(Nc1ccc2c(c1)OCCO2)c1cccc(S(=O)(=O)N2CCOCC2)c1	28	25%	-24%	68*	32%	31%
c1ccc(-c2nnc(-c3ccco3)o2)cc1	43*	-5%	11%	115*	-3%	48%
CC(=O)C1C(N2CC2)CC2C3CC=C4CC(O)CCC4(C)C3CCC21C (centres undefined)	·	?	11µM*	·	?	-16%
CC(C)CCNC(=O)C1CC(c2cccc([N+](=O)[O-])c2)=NO1 (centres undefined)	-4	·	-3%	-11	·	-10%
CC(Cc1ccccn1)NC(=O)c1ccc(OC2CCN(Cc3ccccn3)CC2)cc1 (centres undefined)	38*	-11%	-10%	24*	?	-13%
CCC(Sc1n[nH]c(=O)[nH]c1=O)C(=O)OCc1ccccc1 (centres undefined)	4	12%	10%	-17	10%	1.8µM*
COc1ccc(NC(=O)c2ccc3nc[nH]c3c2)cc1	38*	·	10%	62*	·	76%
CCCCCCCCCCCCN1[C@@H](CC(=O)O)c2cc(F)ccc2S1(=O)=O	·	·	23%	·	·	-6%
Cc1cc(C(F)(F)F)n(-c2nc(C(=O)Nc3cccnc3)cs2)n1	-1	0%	-9%	-7	-11%	4%
Cc1ccccc1SCCNC(=O)CCc1ccccc1	26	·	·	28*	·	·
CCOc1ccc2nc(N/C(N)=N/C(=S)Nc3ccc(OC)cc3)nc(C)c2c1	-4	·	?	-3	·	-8%
O=C(O)c1cccc(COc2ccc3c(c2)CCC3)c1	35*	0.37µM*	18%	44	?	2.8µM*
Cc1ccccc1C(=O)NNC(=O)CCCCC(=O)NNC(=O)c1ccccc1C	·	0%	17%	·	8%[46.1 µM]	2%
O=S(=O)(Oc1ccc(C(=S)N2CCOCC2)cc1)c1ccc(Cl)cc1	-1	?	?	10	15%	-5%
CCOc1ccc(CNC(=S)N/N=C\c2ccc([N+](=O)[O-])cc2)cc1	12*	?	0%	9	14%	30%
C/C=C(/C)C(=O)O[C@H]1C(C)=C2C([C@@H]1OC(=O)CCCCCCC)[C@@](C)(OC(C)=O)C[C@@H](OC(=O)CCC)[C@@]1(O)[C@H]2OC(=O)[C@@]1(C)O (some centres undefined)	·	·	·	·	0.71µM*	·
Cc1ccc(S(=O)(=O)N2CCC(C(=O)NCCc3ccccc3)CC2)cc1	-6	1%	15%	-8	28%	-2%
CCc1cccc2c(C(=O)C(NCCCOC)c3ccccc3)c[nH]c12 (centres undefined)	10	?	11µM*	34	13µM*	-9%
Cc1ccc(S(=O)(=O)N(C)/N=C/c2ccc(N(C)C)cc2)cc1	57*	1%	-22%	70*	4%[46.1 µM]	8%
O=C(c1ccc(F)cc1)C1CCN(Cc2ccccc2)CC1	·	·	-5%	·	·	-1%
